# Data taken from PubChem BioAssay AID1159580 (chemical genetic matrix, 2015).
# About 2,000 (36%) of roughly 5,500 compounds were called active. About 18% were inconclusive and are not listed. Some of the results follow. Unmarked numbers belong to inactive results. No stated cut-off is given here; in the data, active means normalized growth mostly below about 0.91 (no sharp cut-off); inconclusive means no clear call, values can overlap the other calls; inactive means mostly above about 0.92.
# Test: chemical genetic growth profiling, strain panel (AID 1159580);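 further: tested at 20 µM; growth read once vehicle control cultures reached saturation at 30 °C; 1 = growth at the plate median or of vehicle wells; lower values mean less growth of the strain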
# Settings: growth OD
smiles,measurement,setting,value
CC(=O)OC1CCC2C3CCc4cc(O)ccc4C3CCC12C (stereo unspecified),normalized growth,"S. cerevisiae deletion strains, locus YJR075W, strain HOC1, hits give low values",0.919
same,normalized growth,"S. cerevisiae deletion strains, locus YKL009W, strain mrt4, hits give low values",0.923
same,normalized growth,"S. cerevisiae deletion strains, locus YKL068W, hits give low values",1.01
same,normalized growth,"S. cerevisiae deletion strains, locus YKL085W, strain MDH1 (second series), hits give low values",0.98
same,normalized growth,"S. cerevisiae deletion strains, locus YKL085W, strain MDH1, hits give low values",0.98
same,normalized growth,"S. cerevisiae deletion strains, locus YKL160W, strain elf1, hits give low values",0.904
same,normalized growth,"S. cerevisiae deletion strains, locus YKL190W, strain CNB1, hits give low values",1.01
same,normalized growth,"S. cerevisiae deletion strains, locus YKR001C, strain vps1, hits give low values",0.977
same,normalized growth,"S. cerevisiae deletion strains, locus YKR026C, strain gcn3, hits give low values",0.998
same,normalized growth,"S. cerevisiae deletion strains, locus YKR091W, strain srl3, hits give low values",1
same,normalized growth,"S. cerevisiae deletion strains, locus YLL001W, strain dnm1, hits give low values",0.963
same,normalized growth,"S. cerevisiae deletion strains, locus YLL026W, hits give low values",0.996
same,normalized growth,"S. cerevisiae deletion strains, locus YLL041C, strain sdh2, hits give low values",1.02
same,normalized growth,"S. cerevisiae deletion strains, locus YLR027C, strain aat2, hits give low values",0.976
same,normalized growth,"S. cerevisiae deletion strains, locus YLR039C, strain RIC1, hits give low values",0.86
same,normalized growth,"S. cerevisiae deletion strains, locus YLR058C, strain SHM2, hits give low values",0.971
same,normalized growth,"S. cerevisiae deletion strains, locus YLR102C, strain apc9, hits give low values",1.02
same,normalized growth,"S. cerevisiae deletion strains, locus YLR113W, strain HOG1, hits give low values",0.918
same,normalized growth,"S. cerevisiae deletion strains, locus YLR221C, strain rsa3, hits give low values",0.949
same,normalized growth,"S. cerevisiae deletion strains, locus YLR258W, strain gsy2, hits give low values",0.978
same,normalized growth,"S. cerevisiae deletion strains, locus YLR262C, strain YPT6 (second series), hits give low values",0.856 (active)
same,normalized growth,"S. cerevisiae deletion strains, locus YLR262C, strain YPT6, hits give low values",0.832
same,normalized growth,"S. cerevisiae deletion strains, locus YLR268W, strain sec22, hits give low values",0.97
same,normalized growth,"S. cerevisiae deletion strains, locus YLR320W, strain mms22, hits give low values",0.922
same,normalized growth,"S. cerevisiae deletion strains, locus YLR330W, strain CHS5, hits give low values",1.02
same,normalized growth,"S. cerevisiae deletion strains, locus YLR342W, strain FKS1 (second series), hits give low values",0.891
same,normalized growth,"S. cerevisiae deletion strains, locus YLR342W, strain FKS1, hits give low values",0.886 (active)
same,normalized growth,"S. cerevisiae deletion strains, locus YLR357W, strain rsc2, hits give low values",0.848 (active)
same,normalized growth,"S. cerevisiae deletion strains, locus YLR370C, strain arc18, hits give low values",0.98
same,normalized growth,"S. cerevisiae deletion strains, locus YLR371W, strain rom2, hits give low values",1.01
same,normalized growth,"S. cerevisiae deletion strains, locus YLR384C, strain iki3, hits give low values",0.964
same,normalized growth,"S. cerevisiae deletion strains, locus YLR418C, strain cdc73, hits give low values",0.941
same,normalized growth,"S. cerevisiae deletion strains, locus YML016C, strain PPZ1, hits give low values",1
same,normalized growth,"S. cerevisiae deletion strains, locus YML032C, strain rad52, hits give low values",0.954
same,normalized growth,"S. cerevisiae deletion strains, locus YML120C, strain ndi1, hits give low values",0.98
same,normalized growth,"S. cerevisiae deletion strains, locus YML124C, strain tub3, hits give low values",1.01
same,normalized growth,"S. cerevisiae deletion strains, locus YMR058W, strain fet3, hits give low values",0.983
same,normalized growth,"S. cerevisiae deletion strains, locus YMR078C, strain ctf18, hits give low values",1.02
same,normalized growth,"S. cerevisiae deletion strains, locus YMR125W, strain sto1, hits give low values",0.927
same,normalized growth,"S. cerevisiae deletion strains, locus YMR129W, hits give low values",1.01
same,normalized growth,"S. cerevisiae deletion strains, locus YMR205C, strain PFK2, hits give low values",0.954
same,normalized growth,"S. cerevisiae deletion strains, locus YMR223W, strain ubp8, hits give low values",0.969
same,normalized growth,"S. cerevisiae deletion strains, locus YMR231W, strain pep5, hits give low values",1.01
same,normalized growth,"S. cerevisiae deletion strains, locus YMR263W, strain SAP30, hits give low values",0.919
same,normalized growth,"S. cerevisiae deletion strains, locus YMR307W, strain GAS1, hits give low values",0.54 (active)
same,normalized growth,"S. cerevisiae deletion strains, locus YNL067W, strain RPL9B, hits give low values",0.945
same,normalized growth,"S. cerevisiae deletion strains, locus YNL071W, strain lat1, hits give low values",0.994
same,normalized growth,"S. cerevisiae deletion strains, locus YNL153C, strain GIM3, hits give low values",0.891
same,normalized growth,"S. cerevisiae deletion strains, locus YNL183C, strain NPR1, hits give low values",0.885
same,normalized growth,"S. cerevisiae deletion strains, locus YNL209W, strain ssb2, hits give low values",0.982
same,normalized growth,"S. cerevisiae deletion strains, locus YNL233W, strain BNI4, hits give low values",0.806 (active)
same,normalized growth,"S. cerevisiae deletion strains, locus YNL248C, strain rpa49, hits give low values",0.975
same,normalized growth,"S. cerevisiae deletion strains, locus YNL250W, strain rad50, hits give low values",1.01
same,normalized growth,"S. cerevisiae deletion strains, locus YNL271C, strain bni1, hits give low values",1.02
same,normalized growth,"S. cerevisiae deletion strains, locus YNL298W, strain CLA4, hits give low values",0.973
same,normalized growth,"S. cerevisiae deletion strains, locus YNL307C, strain MCK1, hits give low values",1
same,normalized growth,"S. cerevisiae deletion strains, locus YNL322C, strain KRE1 (second series), hits give low values",0.973
same,normalized growth,"S. cerevisiae deletion strains, locus YNL322C, strain KRE1, hits give low values",0.963
same,normalized growth,"S. cerevisiae deletion strains, locus YNR049C, strain mso1, hits give low values",1.01
same,normalized growth,"S. cerevisiae deletion strains, locus YNR052C, strain pop2, hits give low values",1.01
same,normalized growth,"S. cerevisiae deletion strains, locus YOL006C, strain TOP1, hits give low values",0.942
same,normalized growth,"S. cerevisiae deletion strains, locus YOL012C, strain htz1",1.3
same,normalized growth,"S. cerevisiae deletion strains, locus YOL147C, strain pex11, hits give low values",1.02
same,normalized growth,"S. cerevisiae deletion strains, locus YOR001W, strain rrp6, hits give low values",0.966
same,normalized growth,"S. cerevisiae deletion strains, locus YOR061W, strain CKA2, hits give low values",1
same,normalized growth,"S. cerevisiae deletion strains, locus YOR069W, strain VPS5, hits give low values",1.01
same,normalized growth,"S. cerevisiae deletion strains, locus YOR070C, strain gyp1, hits give low values",0.989
same,normalized growth,"S. cerevisiae deletion strains, locus YOR080W, strain dia2, hits give low values",0.998
same,normalized growth,"S. cerevisiae deletion strains, locus YOR083W, strain WHI5, hits give low values",0.904
same,normalized growth,"S. cerevisiae deletion strains, locus YOR106W, strain vam3, hits give low values",0.94
same,normalized growth,"S. cerevisiae deletion strains, locus YOR136W, strain idh2, hits give low values",0.994
same,normalized growth,"S. cerevisiae deletion strains, locus YOR144C, strain elg1, hits give low values",1
same,normalized growth,"S. cerevisiae deletion strains, locus YOR184W, strain ser1, hits give low values",0.945
same,normalized growth,"S. cerevisiae deletion strains, locus YOR231W, strain MKK1, hits give low values",0.96
same,normalized growth,"S. cerevisiae deletion strains, locus YOR265W, strain rbl2, hits give low values",0.998
same,normalized growth,"S. cerevisiae deletion strains, locus YOR270C, strain vph1, hits give low values",0.924
same,normalized growth,"S. cerevisiae deletion strains, locus YOR290C, strain snf2, hits give low values",0.971
same,normalized growth,"S. cerevisiae deletion strains, locus YOR316C, strain cot1, hits give low values",1.02
same,normalized growth,"S. cerevisiae deletion strains, locus YPL051W, strain arl3, hits give low values",0.959
same,normalized growth,"S. cerevisiae deletion strains, locus YPL055C, strain LGE1, hits give low values",0.842
same,normalized growth,"S. cerevisiae deletion strains, locus YPL078C, strain atp4, hits give low values",0.91
same,normalized growth,"S. cerevisiae deletion strains, locus YPL106C, strain sse1, hits give low values",0.848 (active)
same,normalized growth,"S. cerevisiae deletion strains, locus YPL240C, strain hsp82, hits give low values",1.01
same,normalized growth,"S. cerevisiae deletion strains, locus YPL241C, strain CIN2, hits give low values",1.02
same,normalized growth,"S. cerevisiae deletion strains, locus YPL256C, strain CLN2, hits give low values",0.931
same,normalized growth,"S. cerevisiae deletion strains, locus YPR119W, strain clb2, hits give low values",1
same,normalized growth,"S. cerevisiae deletion strains, locus YPR141C, strain kar3, hits give low values",1.02
same,normalized growth,"S. cerevisiae deletion strains, locus YPR163C, strain tif3, hits give low values",1.03
same,normalized growth,"S. cerevisiae deletion strains, locus YPR167C, strain met16, hits give low values",1.01
same,normalized growth,"S. cerevisiae deletion strains, strain wtn01, hits give low values",0.995
same,normalized growth,"S. cerevisiae strains, strain wild type, hits give low values",0.967
